Results on ten compounds are retold here after PubChem BioAssay AID623943 (Vanderbilt Specialized Chemistry Center, 2012).

Calls of active or inactive are those of the source.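 Rule for the calls: active = response changes with concentration, giving a dose-dependent curve as judged by the depositor; inactive = the rest, with no dose-dependent response.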

This assay addresses Muscarinic acetylcholine receptor M3 (Rattus norvegicus) (UniProt P08483). As to the kind of experiment: rat M3 muscarinic receptor PAM counter-screen, SAR follow-up, selectivity assay for M4 PAM optimization project, CHO-K1 cells, calcium fluorescence, ACh EC20 (AID 623943). As to conditions: CHO-K1 rM3, calcium fluorescence, PAM mode with ACh EC20; series mostly up to 30 µM. (The purpose of a counterscreen is to sort out artefacts and off-target activity.)
`Cc1nc2sc(C(=O)NCc3ccncn3)c(N)c2c(C)c1Cl`: the outcome was inactive.

For the compound `COc1ccc(C)c2sc(NC(=O)c3ccncc3)nc12`, the result was inactive.

Regarding `Cc1nc2sc(C(=O)NCc3cccc(F)c3F)c(N)c2c(C)c1Cl`, the outcome was inactive.

Take `Cc1nc2sc(C(=O)NCc3ccncc3)c(N)c2c(C)c1Cl`: the result was inactive.

As to `Cc1nc2sc(C(=O)NCc3ccc4c(c3)OCO4)c(N)c2c(C)c1Cl`, the outcome was inactive.

As to `Cc1nc2sc(C(=O)NCc3nccs3)c(N)c2c(C)c1Cl`, the outcome was inactive.

Take `Cc1nc2sc(C(=O)NCc3cccnc3)c(N)c2c(C)c1Cl`: the outcome was inactive.

As for `Cc1nc2sc(C(=O)NC3CC3)c(N)c2c(C)c1Cl`, the outcome was inactive.

For the compound `Cc1nc2sc(C(=O)NCc3ccccc3)c(N)c2c(C)c1Cl`, the outcome was inactive.

Turning to `Cc1nc2sc(C(=O)NCCc3ccncc3)c(N)c2c(C)c1Cl`, the result was inactive.
